# Laboratory results as given in the supplement of paper PMC3334620.
# Whole data set: some 33,000 sequences, median “E-score (-0.5 to 0.5)” near -0.017, cut for the highest 2% near 0.3. The sample as a whole holds a higher share of the highest values than the screen did.
# Biological target: T1, Sut1 (UniProt P53032)
# T1 sequence: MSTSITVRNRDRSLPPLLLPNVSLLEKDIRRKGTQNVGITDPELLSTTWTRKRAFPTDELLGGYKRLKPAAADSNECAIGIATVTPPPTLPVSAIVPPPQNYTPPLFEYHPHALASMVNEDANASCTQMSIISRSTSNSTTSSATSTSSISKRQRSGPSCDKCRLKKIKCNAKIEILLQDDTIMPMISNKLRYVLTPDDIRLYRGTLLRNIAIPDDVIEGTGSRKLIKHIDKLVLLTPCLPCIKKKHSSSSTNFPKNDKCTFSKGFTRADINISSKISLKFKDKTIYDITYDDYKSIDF
# Test: PBM E-score (8-mer binding enrichment) (E-score (-0.5 to 0.5)); higher = stronger / more preferred TF binding
# Settings: protein concentration: 200 nM; construct: GST-full length
# Procedure: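 Universal 'all 10-mer' protein binding microarrays (Agilent AMADID 015681) probed with GST-tagged S. cerevisiae TFs (full-length or DBD) made by in vitro transcription/translation (PURExpress), about 100-200 nM. Bound TF was detected with fluorescent anti-GST. Each ungapped 8-mer (which stands for itself and its reverse complement) is scored by the PBM enrichment score (E-score), a modified Wilcoxon-Mann-Whitney statistic from -0.5 to +0.5, computed with the Universal PBM Analysis Suite. Scale: above 0.35 generally sequence-specific binding.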
row,Sequence,PBM E-score
1,CAATTCCC,0.072
2,CCCGTTAA,-0.176
3,GCACCTTA,-0.00495
4,ATTGTCCA,-0.0211
5,GTCATAGA,-0.0539
6,AGCGCACC,-0.0534
7,CATAACGC,-0.00576
8,CAGTTTTA,0.0952
9,GATAAATA,0.325
10,AATCCGAG,0.0276
11,AAAACAAA,0.312
12,ATCTGCAC,-0.145
13,CGACTCCA,-0.132
14,AATCTCCT,0.147
15,AGTCCGGA,0.487
16,AATCGTTG,0.0316
17,CACACCGG,0.0539
18,GTTTAACA,-0.00835
19,CACCGACC,-0.226
20,GAACTTTA,0.145
21,AGTTTTAA,0.341
22,GAATGTCC,0.282
23,CCCTCAAA,-0.0431
24,CTCTCACA,0.0236
25,GATTATAA,0.154

row,Sequence,PBM E-score
1,ATATAAAC,0.227
2,GAACCGGA,0.32
3,GGCTTTCA,0.0417
4,CAAAGTCC,0.282
5,AATATAGT,0.244
6,ACCGAGCA,0.205
7,CGGAGATA,0.458
8,AAATCCGT,0.149
9,GACTCCGC,0.429
10,AAACTAAC,0.27
11,GGGACTCA,-0.288
12,CGCTGTGA,-0.225
13,CCACCCAG,-0.129
14,ATCCTCCA,-0.0869
15,CACCCCTC,-0.352
16,AATCTGTC,0.133
17,CGCACACA,-0.161
18,ACCCCCGA,-0.118
19,AAATGATC,0.105
20,ATACGGAA,0.348
21,AGCCGGAT,0.125
22,ATGGAGAA,0.108
23,ATGCCGGC,-0.0395
24,ATTCCGAC,0.219
25,ACTCCCTG,-0.173

row,Sequence,PBM E-score
1,CCGGAGCG,0.234
2,AATCCATA,0.108
3,CGGAGTAA,0.483
4,CGTCCGCA,-0.177
5,AACCTTGA,0.116
6,ATTCCGGC,0.177
7,CATTCGGA,0.392
8,ACGTAGGC,-0.171
9,ATGCCGGG,-0.0609
10,ATACAAAC,0.298
11,CACGGACA,0.153
12,CGACTTCA,0.136
13,CTGCGGAA,-0.0948
14,CCCGGGAA,-0.03
15,ACCCCGAC,0.273
16,GCGCCCGA,-0.17
17,AACGGAAA,0.327
18,TATCCGAA,0.304
19,GCGACTTA,-0.106
20,TCCCTAGA,-0.00999
21,GATTCGGA,0.385
22,AATAGCTG,0.0185
23,GCTATATA,0.118
24,CCTCCCTA,-0.367
25,CAATATAA,0.308

row,Sequence,PBM E-score
1,GCCGGCAA,0.144
2,GGTCCCGA,0.093
3,AAAATTAT,0.351
4,AGTTTTTA,0.175
5,AGTAAACG,-0.0776
6,ATCCGAAG,0.101
7,AGAGTTAC,-0.117
8,ATTCCGGA,0.42
9,TCAACGGA,0.246
10,CCACTCCC,-0.254
11,ATGCAATC,0.102
12,AGAGTATA,0.00921
13,CTTAAAGC,-0.0652
14,CCCAAACC,-0.0698
15,TCCGGAAA,0.411
16,ACGGAAAT,0.344
17,AACGGAGA,0.359
18,AACCGGAC,0.345
19,ATCAAGAT,0.158
20,AGATATAC,0.0915
21,CAATATAG,0.1
22,AGCAAATG,-0.0134
23,ACGTCGAT,0.0428
24,AACACCGC,-0.0108
25,ATCCGGCC,0.135

row,Sequence,PBM E-score
1,CAACGCAA,0.111
2,CGCGGAGA,0.387
3,CCCGGGCA,-0.229
4,CCAAACAC,-0.00595
5,CGCGCACC,-0.0354
6,TCTCTGAA,-0.135
7,CAACCCCC,-0.266
8,CTGAAGAC,-0.0142
9,CAACCGGA,0.338
10,CATCCGGG,-0.0527
11,AATCCTCG,-0.164
12,GGGAGCTA,-0.176
13,TGGTTAAA,0.159
14,ATTTCGAA,0.313
15,AAATATAT,0.365
16,ATTATTAG,0.144
17,AGGGGCGG,-0.158
18,ATATCTCC,0.341
19,AAAGTCAG,0.00828
20,GTCCAAAC,-0.0427
21,CCGGAATC,0.326
22,CATGTCCA,0.0978
23,GGGACTAA,-0.0778
24,CAGTCCAG,-0.325
25,ATAATTTA,0.337

row,Sequence,PBM E-score
1,CAATTTAA,0.317
2,GGGAGTAC,-0.064
3,ATCACGGC,0.0173
4,CAATGCTC,-0.0941
5,TATACGGA,0.312
6,ACGGAAAA,0.243
7,GAGTTATA,0.2
8,TGGAGAAA,-0.00929
9,AATAATAG,0.157
10,GGATTTCA,0.117
11,AGTTCGGG,0.0543
12,CTTGAGAA,-0.0815
13,TCGGACAA,0.367
14,CCGAGTTC,0.0827
15,ACACTCCT,-0.0674
16,AAACTGAA,0.171
17,AGGAGAAG,-0.165
18,AGAGTTAA,0.0656
19,GACGGAGC,0.231
20,TATAAATA,0.343
21,AACCGGAG,0.43
22,CGCATAAG,-0.0216
23,GGAAGCCC,-0.0417
24,CTCTTAAC,0.042
25,ACTCGGGC,-0.0385

row,Sequence,PBM E-score
1,AATAAGTC,0.0835
2,CGCTCCGC,0.0358
3,CTAGCTAG,0.132
4,CGTGACCC,-0.111
5,AACTCGGT,0.0362
6,GGCGTTGA,-0.134
7,GAAGCTCC,0.35
8,CGACACTC,0.0434
9,AATTTAAG,0.218
10,ATTACGGA,0.353
11,GATGTATA,0.0593
12,TCCGTAGA,0.361
13,CGACTTTA,0.166
14,CGCTAGTA,0.101
15,TATGAGGA,-0.0297
16,CATACTCC,0.325
17,GAAACTTC,0.0956
18,TAGCCGGA,0.282
19,ATCTTTCG,-0.00103
20,AGTCCGAG,0.489
21,AGCCCATC,-0.23
22,TACTCCAA,-0.0372
